An excerpt weighted towards active compounds, which were near 19% of everything screened.
HT1080NT lethal – kills 2HG-producing HT-1080-NT fibrosarcoma cells; Potency, µM (series often up to 46.1 µM), usual class: cytotoxic; AID 686970; 360,000 compounds, 1.6% hits; HT-1080-NT fibrosarcoma viability, CellTiter-Glo ATP luminescence, 48 h;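 further: NT is the 2HG producing partner of a matched IDH1 knockdown line; nearly all actives have a fitted effect of over 55% in size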
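Fibrosarcoma NT cells, 750 per well in 5% FBS RPMI, were exposed to compound for 48 hours. Viability: CellTiter-Glo luminescence.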
TDP1 cell noCPT – qHTS for Inhibitors of human tyrosyl-DNA phosphodiesterase 1 (TDP1): qHTS in cells in absence of CPT. 420,000 compounds, 15% hits. Potency, µM (series often up to 46.2 µM), most hits filed as inhibitors. AID 686978, 2013. DT40 Tdp1-/- hTDP1 cells, no CPT, ATP luminescence, 48 h; further: nearly all actives have a fitted effect of over 55% in size
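Cells were dispensed at 400 per well, compounds added by pin tool, plates incubated ≥48 hr at 37 °C, then CellTiter-Glo added for 30 min at room temperature before luminescence reading. Line: DT40 Tdp1-/- complemented with hTDP1; camptothecin omitted.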
KB-V1 MDR tox – KB-V1 MDR subline cytotoxicity; KB-V1 MDR cells viability, CellTiter-Glo, 72 h; Potency, µM (highest dose often 46.1 µM), most hits filed as cytotoxic; 400,000 compounds, 3.4% hits; further: nearly all actives have a fitted effect of over 60% in size
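KB-V1 MDR subline cells in DMEM (phenol-red free, 10% FBS) exposed to compounds in qHTS concentration series for 72 h at 37 degrees C. Viability read by CellTiter-Glo luminescence; concentration-effect curves fitted after normalization and correction.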
HT1080 IDH1KD tx – toxicity to HT-1080 IDH1 knockdown cells (counter line); HT-1080 IDH1 knockdown viability, ATP luminescence, 48 h; Potency, µM (series often up to 46.1 µM), most hits filed as cytotoxic; 360,000 compounds, 2% hits; AID 686971
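In this qHTS, HT-1080 cells depleted of IDH1 are exposed for 48 h at 37 °C to compound titrations. Toxicity is scored from CellTiter-Glo luminescence, with DMSO as full viability and medium alone as none.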
DT40 TDP1 CPT – growth inhibition of DT40 Tdp1-/-;hTDP1 cells with camptothecin (screen for TDP1 inhibitors). chicken DT40 Tdp1-/-;hTDP1 cells + 20 nM CPT, ATP luminescence, 48 h. Potency, µM (titrated, usually from 46.2 µM), actives largely listed as inhibitors. 420,000 compounds, 12% hits. AID 686979; further: nearly all actives have a fitted effect of over 55% in size
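Chicken DT40 Tdp1-/- cells complemented with human TDP1, 400 cells/well, exposed to compounds plus 20 nM camptothecin for at least 48 h at 37 C; viability read as ATP content by CellTiter-Glo luminescence.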
KB-3-1 cytotox – KB-3-1 parental cell cytotoxicity. 400,000 compounds, 1.4% hits. AID 1347075. Potency, µM (highest dose often 46.1 µM), hits mostly cytotoxic. KB-3-1 viability, CellTiter-Glo ATP luminescence, 72 h; further: nearly all actives have a fitted effect of over 60% in size
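KB-3-1 cells, DMEM (no phenol red) + 10% FBS; compound by pin transfer, 72 h, 37 °C. Readout: CellTiter-Glo luminescence after 10 min. Data normalized, curve-fitted.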
Large screens that a line does not name were inactive; ! = repeats disagree. The call rests on the fitted dose curve; in most records, active means well fitted curve in the direction sought with a large enough effect; inconclusive means small, poorly fitted or top-dose-only effect, or another doubt; inactive means no such curve, though single readings can be large; an effect the other way counts as inactive or inconclusive.

CN1C2C=C3C(C#N)=C(N)C(C#N)(C#N)[C@H](c4c(F)cccc4F)[C@H]3C1CC2 (stereo partly specified)	HT1080NT lethal inconclusive, TDP1 cell noCPT 10µM, DT40 TDP1 CPT 7.3µM
CN(c1cccc(NC(=O)c2ccc(Cl)c(S(=O)(=O)Nc3ccccc3)c2)c1)S(C)(=O)=O	HT1080NT lethal inconclusive, TDP1 cell noCPT 16.4µM, HT1080 IDH1KD tx inconclusive, DT40 TDP1 CPT inconclusive
COc1ccc(NC(=O)C2CCCN(c3cc(C)nc4ncnn34)C2)cc1 (stereo unspecified)	KB-V1 MDR tox inconclusive
Cc1ccc(/C=C(\C#N)c2nn(-c3ccccc3)c(N)c2C#N)cc1	TDP1 cell noCPT 15µM, KB-V1 MDR tox 21µM, DT40 TDP1 CPT inconclusive
COc1ccc(C/C(C)=N/NC(=O)C2COc3ccccc3O2)cc1 (stereo unspecified)	none
COC(=O)c1cccc(C23CC4(C2)[C@H](CN(C)[C@@H]4c2ccccc2)C3c2ccc(C(F)(F)F)cc2)c1 (stereo partly specified)	TDP1 cell noCPT inconclusive, DT40 TDP1 CPT inconclusive
C[C@H]1CN([C@@H](C)CO)C(=O)c2cc(NC(=O)NC3CCCCC3)ccc2O[C@H]1CN(C)C(=O)Nc1ccc(C(F)(F)F)cc1	TDP1 cell noCPT inconclusive, DT40 TDP1 CPT inconclusive
Cc1cccc(-c2cc3nc(-c4ccccc4)cc(=O)n3[nH]2)c1	HT1080NT lethal inconclusive, TDP1 cell noCPT 23µM, KB-V1 MDR tox inconclusive, HT1080 IDH1KD tx inconclusive, DT40 TDP1 CPT 23µM, KB-3-1 cytotox inconclusive
O=C(c1ccco1)N1N=C(C2CCCCC2)CC1(O)C(F)(F)F (stereo unspecified)	KB-V1 MDR tox inconclusive
CC(C)OCCCn1c(-c2ccco2)nc2nc3ccccc3nc21	HT1080NT lethal inconclusive, TDP1 cell noCPT 23µM, HT1080 IDH1KD tx inconclusive, DT40 TDP1 CPT inconclusive
Cc1ccc2nc(CSc3nc(C)ccc3C#N)[nH]c2c1	HT1080NT lethal 17.8µM, TDP1 cell noCPT 31.6µM, HT1080 IDH1KD tx 15.8µM, DT40 TDP1 CPT 17.8µM
CCOc1ccc(CSC(=N)N)cc1[N+](=O)[O-]	HT1080NT lethal inconclusive, TDP1 cell noCPT inconclusive, KB-V1 MDR tox inconclusive, HT1080 IDH1KD tx inconclusive, DT40 TDP1 CPT 23µM, KB-3-1 cytotox inconclusive
CCC(=O)N1CCc2cc(CNS(=O)(=O)c3ccc(C(C)C)cc3)ccc21	TDP1 cell noCPT inconclusive, DT40 TDP1 CPT inconclusive (no result: HT1080NT lethal, HT1080 IDH1KD tx)
Cc1ccc(C(=O)NC2CCCC2)cc1S(=O)(=O)N1CCCCC1	none
COc1ccc2nc(N3C(=O)/C(=C/c4ccc(Cl)cc4)NC3=S)sc2c1	TDP1 cell noCPT 20.6µM, KB-V1 MDR tox inconclusive, DT40 TDP1 CPT inconclusive, KB-3-1 cytotox inconclusive
CC1C(=O)N(Cc2cn(CCC3OCCCO3)nn2)CCS(=O)(=O)N1Cc1ccc(-c2ccc(Cl)cc2)cc1 (stereo unspecified)	HT1080NT lethal inconclusive, TDP1 cell noCPT 6.5µM, KB-V1 MDR tox inconclusive, HT1080 IDH1KD tx inconclusive, DT40 TDP1 CPT 12µM, KB-3-1 cytotox inconclusive
CCN(Cc1ccncc1)Cc1ccc2c(c1)CN(C(=O)c1ccccc1-n1cccn1)CCO2	none (no result: HT1080NT lethal, KB-V1 MDR tox, HT1080 IDH1KD tx, KB-3-1 cytotox)
CC(=O)Nc1ccc(-c2ccnc3c2CC(C)(C(=O)Nc2ccc(C(C)C)cc2)O3)cc1 (stereo unspecified)	HT1080NT lethal inconclusive, TDP1 cell noCPT 20.6µM, HT1080 IDH1KD tx inconclusive, DT40 TDP1 CPT 23.1µM
CC(Cc1cccs1)NC(=O)Nc1ccc([N+](=O)[O-])cc1 (stereo unspecified)	TDP1 cell noCPT 16.4µM, DT40 TDP1 CPT inconclusive
CCN(CC)c1ccc(/C=N/Nc2nc(C)cc(C)n2)cc1	TDP1 cell noCPT 18µM, DT40 TDP1 CPT 23µM
CC(C)(C)c1cc(CCC(=O)NCCc2ccccn2)cc(C(C)(C)C)c1O	TDP1 cell noCPT inconclusive, KB-V1 MDR tox inconclusive, DT40 TDP1 CPT inconclusive
O=C(Nc1ccc(Cl)c(Cl)c1)c1ccc(Cn2cc(Cl)cn2)cc1	HT1080NT lethal inconclusive, TDP1 cell noCPT inconclusive, HT1080 IDH1KD tx inconclusive, DT40 TDP1 CPT inconclusive, KB-3-1 cytotox inconclusive
COc1ccc(-n2c(=O)c3ccccc3n(Cc3ccccc3C)c2=O)c(OC)c1	TDP1 cell noCPT inconclusive, DT40 TDP1 CPT 21µM (no result: HT1080NT lethal, HT1080 IDH1KD tx)
Cc1ccc(NC(=O)C(NC2CCCc3ccccc32)c2ccccc2)c([N+](=O)[O-])c1 (stereo unspecified)	TDP1 cell noCPT 23.1µM, KB-V1 MDR tox inconclusive, DT40 TDP1 CPT inconclusive
